# Results published in PubChem BioAssay AID485317 (Broad Institute, 2010).
# About 11,000 (3.8%) of roughly 290,000 compounds were called active.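 The calls were made as follows: active = mean replicate inhibition above about 79%, with every replicate also reaching it (limit read from the data); inconclusive = only one of the two criteria met; inactive = mean below limit and not every replicate reaching it.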 Shown is part of a subset that was picked to be rich in actives.
# Target: FAD-linked sulfhydryl oxidase ALR (Homo sapiens) (UniProt P55789)
# Experiment: ALR-catalysed DTT oxidation blockers – biochemical, H2O2 detection, HRP-luminol luminescence, single point, primary screen (AID 485317)
# Conditions: purified ALR, stronger effect = higher value, concentration not given here
# Sequence of FAD-linked sulfhydryl oxidase ALR (Homo sapiens) (P55789 whole entry, looked up): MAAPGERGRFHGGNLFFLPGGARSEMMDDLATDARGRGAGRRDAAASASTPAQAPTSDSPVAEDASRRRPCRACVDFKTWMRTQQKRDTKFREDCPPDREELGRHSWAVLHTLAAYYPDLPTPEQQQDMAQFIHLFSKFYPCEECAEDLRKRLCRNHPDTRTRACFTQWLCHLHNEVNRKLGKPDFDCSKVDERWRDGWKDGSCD
row,SMILES,inhibition
1,CC1CCN(C2=NC(=O)/C(=C/c3ccc(O)cc3)S2)CC1,98.6% (active)
2,O=C1C=C(c2cc(C(F)(F)F)cc(C(F)(F)F)c2)C[C@@H](c2ccc3c(c2)OCO3)C1,-3.13% (inactive)
3,COc1ccc(-c2cc(C(=O)N(C)Cc3ccc(OC)c(OC)c3OC)c3ccccc3n2)cc1OC,0.485% (inactive)
4,CCCCN(CC)CCCNC(=O)c1ccc(CSc2nc3ccncc3[nH]2)cc1,98.4% (active)
5,NC(=O)c1ccsc1NC(=O)COC(=O)COc1ccc(C=O)cc1,0.523% (inactive)
6,O=C(NC(CC(=O)N1CCN(c2ccccc2)CC1)c1ccccc1)c1ccccc1Cl (centres undefined),22.4% (inactive)
7,Cc1cccc(NC(=O)c2ccc(S(=O)(=O)N(C)CC3CCCO3)cc2)c1C (centres undefined),-10.6% (inactive)
8,COc1ccc(-c2nn(-c3ccccc3)cc2/C=C\C(=O)Nc2ccc(C(=O)O)cc2)cc1,-2.34% (inactive)
9,COc1ccc2cc(C3=CC(=O)C[C@H](c4ccc5c(c4)OCO5)C3)ccc2c1,0.243% (inactive)
10,Cc1ccc(-c2nc(C)sc2CC(=O)OCC(=O)Nc2c(F)cccc2F)cc1,-7.76% (inactive)
11,CN(C(=O)c1cccc(NC(=O)Cc2ccc([N+](=O)[O-])cc2)c1)C1CCC1,-1.83% (inactive)
12,COc1ccc(C(=O)NCc2ccc(C)cc2)cc1S(=O)(=O)N1CCCC1,-2.12% (inactive)
13,Cn1c(N)c(C(=O)COC(=O)c2cccc(S(=O)(=O)N3CCOCC3)c2)c(=O)n(C)c1=O,-2.97% (inactive)
14,CCOc1ccc(C(=O)CCC(=O)Nc2ccncc2)cc1,2.23% (inactive)
15,CCCCN(C(=O)C1CCC1)c1c(N)n(Cc2ccccc2)c(=O)[nH]c1=O,7.79% (inactive)
16,COc1ccc(C(CNC(=O)c2cccc(NS(=O)(=O)c3ccc(C)c(F)c3)c2)N2CCCC2)cc1 (centres undefined),-7.21% (inactive)
17,C[C@H]1CN([C@@H](C)CO)C(=O)Cc2cc(NS(C)(=O)=O)ccc2O[C@@H]1CN(C)CC1CC1,0.795% (inactive)
18,COc1ccccc1NC(=O)CC(NCCN(C)C)C(=O)O (centres undefined),-8.47% (inactive)
19,CCCn1c(CCNc2nc(-c3ccc(OC)cc3)cs2)nc2ccccc21,12.7% (inactive)
20,Cc1c(C(C)CCCO)oc(=O)c2c1Oc1c(C)c(C(C)C[C@@H](C)O)oc(=O)c1C2 (some centres undefined),-3.12% (inactive)
21,Cn1c(SCC(=O)N2CCOCC2)nnc1-c1ccc(NC(=O)c2ccccc2F)cc1,-5.97% (inactive)
22,N#Cc1ccsc1NC(=O)CN1CCCCC1,3.1% (inactive)
23,CCn1c(Cc2ccc(OC)cc2)nnc1SCC(=O)Nc1ccc(N2CCOCC2)cc1,39.5% (inactive)

row,SMILES,inhibition
1,COc1ccc(NC(=O)CNc2cc(S(=O)(=O)N3CCOCC3)ccc2N2CCOCC2)c(OC)c1,1.23% (inactive)
2,Fc1ccc(-c2ccc(-c3nn4c(-c5ccco5)nnc4s3)o2)cc1,98.5% (active)
3,Cc1csc(=O)n1CC(=O)Nc1ccc(S(C)(=O)=O)cc1,2.59% (inactive)
4,COc1ccc(/C=N/NC(=O)c2ccc(Cl)cc2)cc1COC(C)=O,5.91% (inactive)
5,Clc1ccccc1CSc1nnc(-c2ccco2)c(-c2ccco2)n1,100% (active)
6,Cc1ccc(SC(CC(=O)c2ccc(C(C)(C)C)cc2)C(=O)O)cc1 (centres undefined),97.7% (active)
7,CCOc1ccc(-c2ccc(SCC(=O)N3CCOCC3)nn2)cc1,-5.59% (inactive)
8,Cc1ccc(-c2ccnc3[nH]n(-c4ccccc4)c(=O)c23)cc1,1.8% (inactive)
9,COc1ccc(Cn2c(=S)[nH]c3cc(C(=O)NCCCN4CCOCC4)ccc3c2=O)cc1,7.86% (inactive)
10,CCc1cccc(NC(=O)COC(=O)C2CCN(c3ccc(C(F)(F)F)cn3)CC2)c1,-1.14% (inactive)
11,CC(=O)C1=C(O)C(=O)N(c2ccc(Br)cc2)C1c1ccc([N+](=O)[O-])cc1 (centres undefined),96.7% (active)
12,COc1ccc(C(=O)NCc2nnc(SCC(=O)Nc3cccc(OC)c3)o2)cc1,-14.1% (inactive)
13,CCN1CCN(c2ccc(S(=O)(=O)N3CCCCC3)cc2NC(=O)c2cccc(NC(C)=O)c2)CC1,-18.1% (inactive)
14,CC(Sc1ncnc2c1cnn2-c1ccccc1)C(=O)Nc1ccc(N2CCOCC2)cc1 (centres undefined),-5.27% (inactive)
15,CCOc1ccc(C(C)=O)cc1COC(=O)CN1C(=O)NC2(CCCC2)C1=O,-0.483% (inactive)
16,O=C(NNS(=O)(=O)c1c(F)cc(F)c(Cl)c1F)C12CC3CC(CC(C3)C1)C2,-7.91% (inactive)
17,CSc1ccc(NC(=O)/C=C/C(=O)O)cc1,0.113% (inactive)
18,CCOc1cc(/C=C2\SC(N3CCCCC3)=NC2=O)ccc1O,85.2% (active)
19,CCn1c2ccccc2c2cc(NC(=O)C/C(C)=N/NC(=O)c3ccccc3N)ccc21,-1.26% (inactive)
20,O=C(CN1CCN(S(=O)(=O)c2cccc(Cl)c2)CC1)N1CCCCC1,14.4% (inactive)
21,c1ccc2c(CNn3cnnc3)cccc2c1,-6.4% (inactive)
22,COCCCn1c(SCC(=O)Nc2ccccc2)nnc1-c1ccncc1,-6.22% (inactive)
23,CCn1c(NC(=O)c2ccccc2)c(-c2cccs2)c(=O)c2ccccc21,-3.02% (inactive)

row,SMILES,inhibition
1,COC(=O)N/N=C/c1ccc(/C=N/NC(=O)OC)cc1,-1.28% (inactive)
2,O=C(NNc1cc(Cl)cc(Cl)c1)c1c(F)cccc1Cl,3.41% (inactive)
3,COc1cc(/C=N/Nc2ccc(C)cc2)cc(Br)c1O,98.4% (active)
4,CC1CN(C(=O)COC(=O)c2cccc(NS(=O)(=O)c3ccccc3)c2)CC(C)O1 (centres undefined),2.21% (inactive)
5,CC(=O)Nn1cc2c(=O)n(C)c(=O)n(C)c2c1,-9.4% (inactive)
6,COc1cc(OC)cc(C(=O)NCC(=O)N2CCCCCCC2)c1,-4.06% (inactive)
7,Cn1c(SCC(=O)Nc2nccs2)nnc1-c1cccnc1,2.9% (inactive)
8,Cc1nc2ccccc2c(=O)n1NC(=O)c1ccccc1,-10.2% (inactive)
9,COc1ccccc1N(CC(=O)Nc1ccc(C)cc1Cl)S(=O)(=O)c1cccs1,-3.47% (inactive)
10,COc1ccc(NC(C)=O)cc1NC(=O)CN1CCN(c2ccccn2)CC1,-9.42% (inactive)
11,Clc1ccc(CN2CCN(/N=C/c3cccnc3)CC2)cc1,14.2% (inactive)
12,S=c1[nH]nc(-c2ccco2)n1/N=C/c1ccc(Br)s1,68.5% (inactive)
13,COc1ccccc1C1=CC(=O)C[C@H](c2ccc(F)cc2)C1,-1.43% (inactive)
14,Nc1scc(-c2ccncc2)c1Cl,98.8% (active)
15,CCN(CC)CCNC(=O)c1ccc(NC(=O)c2cc(-c3ccncc3)nc3ccccc23)cc1,-5.03% (inactive)
16,C=CC[C@@H](CC(=O)N[C@@H](CO)Cc1ccccc1)C(=O)NCCOC(=O)[C@@H](CC=C)CC(=O)OC(C)(C)C,0.56% (inactive)
17,Cn1c2ccccc2c(=O)c2c(=O)n(Cc3ccco3)c(COc3ccccc3)nc21,96.8% (active)
18,CCN1C(=O)[C@H]2[C@@H](c3ccc(SC4CCCCC4)c(OC)c3)N[C@@](Cc3ccccc3)(C(=O)OC)[C@H]2C1=O,-5.65% (inactive)
19,CC(=O)Oc1cccc(N2C(=O)C3CC=C(Cl)CC3C2=O)c1 (centres undefined),-19% (inactive)
20,NC1=NC(c2ccc([N+](=O)[O-])cc2)N(c2ccc(F)cc2)C(N)=N1 (centres undefined),-1.48% (inactive)
21,CCOC(=O)Cc1csc(NC(=O)C(C)(C)C)n1,-0.763% (inactive)
22,COc1ccc([N+](=O)[O-])cc1-c1nc2ccccc2nc1-c1ccccc1,-10.3% (inactive)
23,COc1ccc(NCCc2ccccn2)cc1,99.8% (active)

row,SMILES,inhibition
1,O=C(CN1CCC(O)(c2ccccc2)CC1)Nc1ccc2c(c1)OCCO2,-15.8% (inactive)
2,COc1ccc(/C=C/C(=O)c2ccc(NS(=O)(=O)c3ccc(C)cc3)cc2)cc1O,82.9% (active)
3,COc1ccc(Cc2nnc(SCC(=O)Nc3ccc(C)c(Cl)c3)[nH]c2=O)cc1,-4.08% (inactive)
4,COc1cc(Cl)c(C)cc1NC(=O)CSc1nnc(CN2CCCC2)o1,-7.65% (inactive)
5,CCOC(=O)c1cc(C)nc(S(C)(=O)=O)c1C#N,15.5% (inactive)
6,COC(=O)c1ccc(/C=C/c2c(-c3ccc(OC)cc3)sc3ccccc23)cc1,2.88% (inactive)
7,O=C(COc1ccccc1F)NNC(=O)c1cc(Br)ccc1Cl,-9.96% (inactive)
8,CC(C)(C)c1nnc(N/N=C/c2ccc(O)cc2)n(N)c1=O,98.8% (active)
9,O=c1cc(CCl)nc2scc(-c3ccccc3)n12,60.8% (inactive)
10,CN1C(=O)/C(=C/c2ccco2)SC1=Nc1cccc(C(=O)O)c1,1.79% (inactive)
11,CCN1C(=O)c2cccc3c(S(=O)(=O)Nc4ccccc4O)ccc1c23,-28.9% (inactive)
12,COc1cccc(NC(=O)CN2CCN(CC(=O)Nc3ccccc3Cl)CC2)c1,-2.36% (inactive)
13,COc1ccc(CCNC(=O)COC(=O)C2CC2C)cc1 (centres undefined),5.1% (inactive)
14,O=C(O)Cc1ccc(NCc2ccccc2Cl)cc1,97.2% (active)
15,COc1ccc(-c2cc(C(F)(F)F)nc(SCCC(=O)NCc3ccco3)n2)cc1,96.7% (active)
16,Cc1cccc(NC(=S)N2CCC(c3nc4ccccc4s3)CC2)c1,-3.53% (inactive)
17,O=C(CC(=O)Nc1ccc(Cl)c(Cl)c1)N/N=C/c1ccc(O)cc1,98.1% (active)
18,COCCNC(=O)COc1ccc(C)c(C)c1,11.4% (inactive)
19,O=C(N/N=C/c1ccc(O)c(O)c1)C1c2ccccc2Oc2ccccc21,99% (active)
20,COc1ccc(-c2cn[nH]c2-c2ccc(OC)cc2)cc1,0.7% (inactive)
